In paper PMC11574364:

molecular target: T1, RBM9 (Homo sapiens, UniProt O43251); assay: protein domain microarray probed with biotinylated miRNA; Domain array: 20 mM Tris-HCl pH 7.4, 200 mM KCl, 0.2 mM EDTA, 0.05% NP40, 2 ug/ul heparin, overnight 4 C. ORF array: PBS pH 7.0 with RNase inhibitor, 100 ng RNA; high values mean tight binding; conditions: ssRNA
T1 sequence: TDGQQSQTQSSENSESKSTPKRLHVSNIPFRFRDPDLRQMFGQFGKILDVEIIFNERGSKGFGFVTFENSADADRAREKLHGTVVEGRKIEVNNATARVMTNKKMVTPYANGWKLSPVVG

Sequence	binding signal [fluorescence intensity]
UGAGGUAGUAGGUUGUAUAGUU	693 ± 16.3
CAGUGCAAUGAUGAAAGGGCAU	1850 ± 25.3
UAGCUUAUCAGACUGAUGUUGA	916 ± 20.1
AGAGGUAGUAGGUUGCAUAGUU	2720 ± 95.4
UGAGGUAGUAGGUUGUGUGGUU	1610 ± 18
UGAGGUAGUAGGUUGUAUGGUU	1940 ± 112

Molecular target: T2, NOVA1(1-2) (Homo sapiens, UniProt P51513)
T2 chain: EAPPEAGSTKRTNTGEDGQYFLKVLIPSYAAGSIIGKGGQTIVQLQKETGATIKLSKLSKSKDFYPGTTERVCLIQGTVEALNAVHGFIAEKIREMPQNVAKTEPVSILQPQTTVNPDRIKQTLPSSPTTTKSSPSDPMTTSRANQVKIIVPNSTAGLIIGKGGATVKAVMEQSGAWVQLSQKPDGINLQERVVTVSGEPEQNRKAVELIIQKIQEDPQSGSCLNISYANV
Assay: as above
Conditions: ssRNA

Sequence	binding signal [fluorescence intensity]
UGAGGUAGUAGGUUGUAUAGUU	27.6 ± 0.799
CAGUGCAAUGAUGAAAGGGCAU	260.9 ± 1.94
AGAGGUAGUAGGUUGCAUAGUU	318 ± 18.7
UGAGGUAGUAGGUUGUGUGGUU	134 ± 4.86
UGAGGUAGUAGGUUGUAUGGUU	90.1 ± 7.43
